Several values for one entry are separate records, joined by “and”; a condition that tells them apart may be missing. Equal entries are not always repeated. Results filed as inconclusive are left out. The source holds several records for some structures; these can differ, active in one and inactive in another. Activity calls are given as the source filed them. Rule for the calls, unless noted: active = hit-call score of the fitted dose curve at least 0.9, where 1 is the maximum; inactive = score below 0.9.
Legend:
[1] = IUF_NPC2c_oligodendrocyte_migration_120hr: Leibniz Research Institute for Environmental Medicine (IUF) 120-hour Neural Progenitor Cell Migration Assay for Oligodendrocyte Migration (NPC2c) (AID 2284297);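 note: O4-positive oligodendrocyte migration distance divided by radial glia migration distance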
In short: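 Human fetal cortex-derived neural progenitor spheres (0.3 mm) were plated on poly-D-lysine/laminin in N2 differentiation medium and exposed to 7 concentrations for 120 h, with half-medium renewal at day 3. Oligodendrocyte migration distance was normalized to radial glia migration, relative to DMSO.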

[2] = IUF_NPC2a_radial_glia_migration_72hr: Leibniz Research Institute for Environmental Medicine (IUF) 72-hour Neural Progenitor Cell Migration Assay for Radial Glia Migration (NPC2a) (AID 2284299)
In short: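 Spheres of human primary neural progenitors migrate on poly-D-lysine/laminin under compound exposure at 37C, 5% CO2. The 72 h radial glia migration distance comes from brightfield images, measured manually.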

[3] = IUF_NPC3_neuronal_differentiation_120hr: Leibniz Research Institute for Environmental Medicine (IUF) 120-hour Neuronal Differentiation Assay (NPC3) (AID 2284301)
In short: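 Neuronal differentiation of primary human neural progenitors measured by high-content imaging: percent TUBB3+ of Hoechst+ nuclei within migrated area at 120 h, seven-point serial dilution plus solvent control, gain or loss relative to DMSO.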

[4] = IUF_NPC4_neurite_length_120hr: Leibniz Research Institute for Environmental Medicine (IUF) 120-hour Neuronal Morphology Assay for Neurite Length (NPC4) (AID 2284302)
In short: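 Neurons from differentiating human fetal neural progenitor spheres are scored for average neurite length after five days of compound exposure. Fitting uses DMSO as negative control.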

[5] = IUF_NPC5_oligodendrocyte_differentiation_120hr: Leibniz Research Institute for Environmental Medicine (IUF) 120-hour Oligodendrocyte Differentiation Assay (NPC5) (AID 2284304; active = hit-call score of the fitted dose curve at least 0.9, where 1 is the maximum;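 note: primary human fetal neural progenitor spheres plated to migrate and differentiate; share of O4-positive cells among Hoechst nuclei found by CNN image analysis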)
In short: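 Primary human fetal (GW 16-19) neural progenitor spheres (0.3 mm) plated on poly-D-lysine/laminin in N2 differentiation medium, exposed from day 0 for 120 h with half-medium refresh at day 3; O4-positive cells as percent of Hoechst nuclei, CNN-identified, versus DMSO.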

[6] = IUF_NPC4_neurite_area_120hr: Leibniz Research Institute for Environmental Medicine (IUF) 120-hour Neuronal Morphology Assay for Neurite Area (NPC4) (AID 2284305; active = hit-call score of the fitted dose curve at least 0.9, where 1 is the maximum)
In short: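 Endpoint at 120 h: automated imaging of TUBB3/Hoechst-stained differentiating human neural progenitor spheres, neurite area per neuron from skeletonization. DMSO solvent control, not above 0.1%, set the baseline; medium was half-replaced on day 3.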

[7] = IUF_NPC2-5_cytotoxicity_72hr: Cytotoxicity Assessment at 72 hours in the Leibniz Research Institute for Environmental Medicine (IUF) Neural Progenitor Cell Migration and Differentiation Assay for Cytotoxicity (NPC2-5) (AID 2284306; active = hit-call score of the fitted dose curve at least 0.9, where 1 is the maximum;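 note: LDH release into supernatant measured by resorufin fluorescence marking membrane damage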)
In short: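 Primary human neural progenitor spheres migrate and differentiate on laminin. Compound is present from the start of differentiation, with DMSO kept at or below 0.1%. At 72 h, supernatant LDH is quantified fluorometrically, with values fitted in the positive direction.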

[8] = BSK_MyoF_SRB: Viability Assessment in the BioMAP Diversity Plus: MyoF Assay (AID 2284267); settings: primary human lung fibroblasts;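 note: total protein by SRB absorbance in parallel cultures as cytotoxicity measure; cells assessed 24 h after compound addition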
Method: BSK_MyoF is a cell-based, multiplexed-readout assay that uses lung fibroblasts, […], with measurements taken at 24 hours after chemical dosing in a microplate: 96-well plate.BSK_MyoF_SRB is an assay component measured in the BSK_MyoF assay. It measures 0.1% sulforhodamine related to cell death using Sulforhodamine staining technology.Data from the assay component BSK_MyoF_SRB was analyzed at the endpoint, BSK_MyoF_SRB, in the positive analysis fitting direction relative to DMSO as the negative control and baseline of activity. Using a type of viability reporter, gain or loss-of-signal activity can be used to understand protein changes. […]
The levels of cell surface (or secreted, indicated by the prefix "s") biomarker endpoints were measured by ELISA. Overt cytotoxicity to cells in confluent adherent cultures (all systems other than the BT system) was assessed by measuring total protein levels using sulforhodamine B (SRB) staining in parallel cultures at the time of biomarker measurements, indicated as SRB endpoints. For proliferation assays for adherent cell types, individual cell types are cultured at sub-confluence and relative cell numbers quantified by SRB staining at time points optimized for each system (48 h: 3C and CASM3C systems; 72 h: BT and HDF3CGF systems; 96 h: SAg system). […] Plates were read after 6 h.

[9] = read-out: Matrix Metallopeptidase 1 (MMP1), MMP1 (gene 4312); assay: BSK_MyoF_MMP1: BioMAP Diversity Plus: MyoF Assay for Matrix Metallopeptidase 1 (MMP1) Biomarker Activity (AID 2284268); settings: primary human lung fibroblasts
In short: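 ELISA readout of MMP1 in primary human lung fibroblast cultures, 24 h post-dosing. Gain of signal versus DMSO vehicle control defines activity. Parallel SRB staining (0.1% after 10% TCA fixation, 560 nm) flags overt cytotoxicity.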

[10] = read-out: TIMP metallopeptidase inhibitor 1 (TIMP1), TIMP1 (gene 7076); assay: BSK_MyoF_TIMP1: BioMAP Diversity Plus: MyoF Assay for TIMP metallopeptidase inhibitor 1 (TIMP1) Biomarker Activity (AID 2284269); settings: primary human lung fibroblasts
In short: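 Fibroblasts from human lung are dosed with chemical, cultured 24 h, and assayed for TIMP-1 by ELISA. Increases over the DMSO baseline are scored, with SRB total-protein staining run in parallel for cytotoxicity.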

Measured: AC50

CCCSP(=O)(OCC)SCCC
not listed: [8] | [9] | [10]
inactive: all other assays above

O=[N+]([O-])c1cc(C(F)(F)F)c(Cl)c([N+](=O)[O-])c1Nc1ncc(C(F)(F)F)cc1Cl
active: [8] 2.6 µM | [9] 3.25 µM | [10] 3.9 µM | [1] 0.736 µM | [2] 0.73 µM | [3] 0.601 µM | [4] 1.02 µM | [5] 1.3 µM | [6] 1.13 µM | [7] 3.71 µM

COP(=O)(NC(C)=O)SC (stereo unspecified)
not listed: [8] | [9] | [10]
inactive: all other assays above

CCOC(=O)CC(SP(=O)(OC)OC)C(=O)OCC (stereo unspecified)
not listed: [8] | [9] | [10]
inactive: all other assays above

CN1COCN(Cc2cnc(Cl)s2)C1=N[N+](=O)[O-]
not listed: [8] | [9] | [10]
inactive: all other assays above

CC(=NC#N)N(C)Cc1ccc(Cl)nc1
inactive: [1] | [2] | [3] | [4] | [6] | [7]

CCOP(=S)(Oc1cnc(C(C)(C)C)nc1)OC(C)C (stereo unspecified)
not listed: [8] | [9] | [10]
inactive: all other assays above

CCOP(=S)(OCC)OC(Cl)C(Cl)(Cl)Cl (stereo unspecified)
not listed: [8] | [9] | [10]
inactive: all other assays above

S=C1NCCN1
not listed: [8] | [9] | [10]
inactive: all other assays above

CCOP(=S)(OCC)SCCSCC
inactive: [1] | [2] | [3] | [4] | [6] | [7]

COP(=O)(OC)OC(Br)C(Cl)(Cl)Br (stereo unspecified)
active: [1] 34.9 µM | [2] 39 µM | [3] 40.9 µM | [4] 23.5 µM | [6] 27 µM
inactive: [7]

CCOP(=O)(OCC)Oc1cc(C)nc(C(C)C)n1
not listed: [8] | [9] | [10]
inactive: all other assays above

CCCCSP(=O)(SCCCC)SCCCC
not listed: [8] | [9] | [10]
inactive: all other assays above

C=C(C)[C@H]1Cc2c(ccc3c2O[C@@H]2COc4cc(OC)c(OC)cc4[C@@H]2C3=O)O1
active: [1] 0.0062 µM | [2] 220 nM and 4.24 nM | [3] 58 nM and 7.87 nM | [4] 224 nM and 10 nM | [6] 220 nM and 15.5 nM
inactive: [1] | [7]

C[N+]1(C)CCCCC1
not listed: [8] | [9] | [10]
inactive: all other assays above

CSC1=N[C@@](C)(c2ccccc2)C(=O)N1Nc1ccccc1
inactive: [1] | [2] | [3] | [4] | [6] | [7]

CCOP(=S)(OCC)Oc1cc(C)nc(C(C)C)n1
not listed: [8] | [9] | [10]
inactive: all other assays above

CC1=NNC(=O)N(/N=C/c2cccnc2)C1
inactive: [1] | [2] | [3] | [4] | [6] | [7]

CC[C@H](C)[C@H]1O[C@]2(C=C[C@@H]1C)C[C@@H]1C[C@@H](C/C=C(\C)[C@@H](O[C@H]3C[C@H](OC)[C@@H](O[C@H]4C[C@H](OC)[C@@H](NC)[C@H](C)O4)[C@H](C)O3)[C@@H](C)/C=C/C=C3\CO[C@@H]4[C@H](O)C(C)=C[C@@H](C(=O)O1)[C@]34O)O2
active: [1] 932 nM and 1.74 µM | [2] 2.13 µM and 3.89 µM | [3] 1.27 µM | [4] 979 nM and 3.08 µM | [5] 305 nM and 96.9 nM | [6] 1.04 µM and 5.11 µM | [7] 1.88 µM and 4.62 µM

CON=C(C(=O)OC)c1ccccc1CON=C(C)c1cccc(C(F)(F)F)c1
active: [1] 71.2 µM | [3] 1.06 µM | [4] 24.7 µM | [5] 7.95 µM | [6] 0.127 µM
inactive: [2] | [7]

COP(=O)(OC)C(O)C(Cl)(Cl)Cl (stereo unspecified)
inactive: [1] | [2] | [3] | [7]
active: [4] 5.03 µM | [6] 5.08 µM

CN(C)[C@@H]1C(=O)C(C(N)=O)=C(O)[C@@]2(O)C(=O)C3=C(O)c4c(O)cccc4[C@@](C)(O)[C@H]3[C@H](O)[C@@H]12
active: [1] 55.1 µM | [2] 76.1 µM
not listed: [6]
inactive: all other assays above

CC(C)N(C(=O)SCC(Cl)=C(Cl)Cl)C(C)C
inactive: [1] | [2] | [3] | [4] | [5] | [7]

CCOP(=O)(NC(C)C)Oc1ccc(SC)c(C)c1 (stereo unspecified)
active: [5] 10.2 µM
not listed: [8] | [9] | [10]
inactive: all other assays above
